Measured values published in PubChem BioAssay (Tox21).
Results filed as inconclusive are left out. Activity calls are given as the source filed them. Unless noted, calls come from the whole dose curve; as a rule, active = well fitted curve in the direction sought with a large enough effect in the repeat runs; inconclusive = weak or mixed curves; inactive = no such curve, though single readings can be large; an effect the other way counts as inactive or inconclusive.

Tests used:
[1] = qHTS assay to identify small molecule antagonists of the vitamin D receptor (VDR) signaling pathway - cell viability counter screen (AID 743225); note: % is set by controls: 0 for no effect and ±100 for the full control effect; nearly all actives have a fitted effect of over 50% in size
Procedure, shortened: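 VDR-bla HEK 293T cells, 4 h pre-incubation at 37C, then compound plus 1-alpha,25-dihydroxyvitamin D3 (3 nM final) for 16 h. After the beta-lactamase FRET read, CellTiter-Glo was added to the same wells; luminescence after 30 min at room temperature.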

[2] = qHTS assay to identify small molecule agonists of the NFkB signaling pathway - cell viability counter screen (AID 1159515; calls by dose curve; note: series mostly up to about 61 µM; % is set by controls: 0 for no effect and ±100 for the full control effect; nearly all actives have a fitted effect of over 55% in size)
Procedure, shortened: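 Parallel cytotoxicity counter screen in ME-180 cells carrying an NFkB-response-element beta-lactamase reporter, 2,000 cells/well. Compound exposure lasted 5 hr at 37 C, 5% CO2. Cell viability was quantified by CellTiter-Glo luminescence.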

[3] = qHTS assay to identify small molecule agonists of the endoplasmic reticulum stress response signaling pathway (AID 1159516; active = well fitted activation curve with a large enough effect in the signal ratio in the repeat runs, not every such curve was filed as active; the % refers to the signal ratio; note: % is set by controls: 0 for no effect and ±100 for the full control effect)
Procedure, shortened: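 Using a HeLa line with an ESRE-driven beta-lactamase gene, agonist activity was measured by FRET substrate fluorescence (460 and 530 nm emission) after cells were treated with compounds for 5 hr at 37 C and 5% CO2.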

[4] = qHTS assay to identify small molecule agonists of the endoplasmic reticulum stress response signaling pathway - cell viability counter screen (AID 1159517; calls by dose curve;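 note: HeLa cells carrying an ER stress response element beta-lactamase reporter; series mostly up to about 61 µM; % is set by controls: 0 for no effect and ±100 for the full control effect; nearly all actives have a fitted effect of over 50% in size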)
Procedure, shortened: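 In parallel with the ESRE reporter read, cytotoxicity was scored by CellTiter-Glo luminescence (30 min, room temperature) on HeLa ESRE-bla cells dosed for 5 hr.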

[5] = qHTS assay to identify small molecule antagonists of the retinoid-related orphan receptor gamma (ROR-gamma) signaling pathway - cell viability counter screen (AID 1159520); note: % is set by controls: 0 for no effect and ±100 for the full control effect; nearly all actives have a fitted effect of over 50% in size
Procedure, shortened: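 Tet-on ROR gamma CHO cells were given compounds for 2 hr, then doxycycline hyclate at 1 uM final, and incubated 16 hr at 37 C. Viability was measured as ATP content by CellTiter-Glo luminescence.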

[6] = target: Nuclear receptor ROR-gamma (Homo sapiens) (UniProt P51449); assay: qHTS assay to identify small molecule antagonists of the retinoid-related orphan receptor gamma (ROR-gamma) signaling pathway (AID 1159521;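 note: CHO cells with doxycycline inducible ROR-gamma driving an RORE luciferase reporter; top concentration of the series differs between compounds; % is set by controls: 0 for no effect and ±100 for the full control effect; nearly all actives have a fitted effect of over 50% in size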)
Procedure, shortened: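 Tet-on RORγ CHO cells carrying a ROR response element–luciferase reporter were pretreated with compounds for 2 h, then induced with 1 uM (final) doxycycline hyclate for 16 h at 37 C. Antagonism was read as decreased ONE-Glo luminescence.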

[7] = qHTS assay to identify small molecule agonists of the AP-1 signaling pathway - cell viability counter screen (AID 1159525; calls by dose curve; note: nearly all actives have a fitted effect of over 55% in size)
Procedure, shortened: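 Same-well cytotoxicity counter screen of the Tox21 10K library in ME-180 cells. The readout is ATP-dependent luminescence after 5 h compound treatment. Data are normalised to DMSO and tetra n-octyl ammonium bromide controls.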

[8] = qHTS assay to identify small molecule agonists of the AP-1 signaling pathway (AID 1159526; calls by dose curve; note: % is set by controls: 0 for no effect and ±100 for the full control effect)
[9] = target: Retinoic acid receptor RXR-alpha (Homo sapiens) (UniProt P19793); assay: qHTS assay to identify small molecule agonists of the RXR signaling pathway (AID 1159527; calls by dose curve; note: % is set by controls: 0 for no effect and ±100 for the full control effect; nearly all actives have a fitted effect of over 35% in size)
Procedure, shortened: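 GeneBLAzer RXR-alpha-UAS-bla HEK 293T cells in medium with 2% charcoal-stripped FBS, pre-incubated 5 hr at 37 C, then exposed to compounds 16 hr. Beta-lactamase reporter read by FRET substrate, 2 hr room temperature, 460/530 nm emission.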

[10] = qHTS assay to identify small molecule agonists of the RXR signaling pathway - cell viability counter screen (AID 1159529)
Procedure, shortened: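 RXR-alpha-UAS-bla HEK 293T cells in medium with 2% charcoal-stripped FBS were preincubated 5 hr, then exposed to compounds for 16 hr at 37 C. Viability was read as CellTiter-Glo luminescence after 30 min at room temperature.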

[11] = qHTS assay to identify small molecule antagonists of the retinoid acid receptor (RAR) signaling pathway - cell viability counter screen (AID 1159551); note: % is set by controls: 0 for no effect and ±100 for the full control effect; nearly all actives have a fitted effect of over 35% in size
Procedure, shortened: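 ATP-based viability, C3RL4 cells, 6 h at 37 C with 1 uM final retinol co-added after compound; luminescence read 30 min post CellTiter-Glo, RT.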

[12] = qHTS assay to identify small molecule antagonists of the retinoic acid receptor (RAR) signaling pathway (AID 1159552)
Procedure, shortened: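 RARE-luc C3RL4 cells; cpds + 1 uM (final) retinol, 6 hr, 37 C/5% CO2; luciferase reagent, 30 min RT, luminescence readout. Inhibitors of retinol-driven signal scored.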

[13] = qHTS assay to identify small molecule antagonists of the estrogen related receptor (ERR) signaling pathway from Tox21 library - cell viability counter screen (AID 1224834); note: % is set by controls: 0 for no effect and ±100 for the full control effect; nearly all actives have a fitted effect of over 30% in size
Procedure, shortened: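 Compounds in DMSO were pinned onto ERR cells that had been incubated for 6 h, and the plates were held at 37 C for 17.5 h. CellTiter-Fluor reagent was then added and fluorescence was measured after 30 min.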

[14] = qHTS assay to identify small molecule antagonists of the estrogen related receptor (ERR) signaling pathway - cell viability counter screen (AID 1224818);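 note: series mostly up to about 46 µM; viability measured after 17.5 h of compound exposure; % is set by controls: 0 for no effect and ±100 for the full control effect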
Procedure, shortened: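 Quantitative high-throughput viability counter screen in ERR cells. Compounds (DMSO) incubated 17.5 h at 37 C; read-out was CellTiter-Fluor fluorescence.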

[15] = qHTS assay to identify small molecule antagonists of the estrogen related receptor (ERR) signaling pathway (AID 1224819)
Procedure, shortened: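 ERR reporter cell line (NTP) plated at 2,000 cells/well, settled 6 h at 37C/5% CO2, then exposed to LOPAC compounds for 18 h at 37C. One-Glo luciferase luminescence read after 30 min at room temperature.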

[16] = qHTS assay to identify small molecule agonists of the estrogen related receptor (ERR) signaling pathway (AID 1224820); note: % is set by controls: 0 for no effect and ±100 for the full control effect
Procedure, shortened: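 An ERR cell line provided by NTP was seeded at 2,000 cells per well and allowed to settle for 6 h before compounds in DMSO were added. After 18 h at 37 C, luciferase activity was measured by One-Glo luminescence.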

[17] = tested on: estrogen-related receptor alpha (ERRalpha) with PGC-1alpha coactivator, human; assay: qHTS assay to identify small molecule antagonists of the estrogen related receptor signaling pathway with the pleiotropic PPARgamma coactivator (PGC) (AID 1224821; calls by dose curve)
Procedure, shortened: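 A PGC/ERR cell line supplied by NTP is seeded, allowed 6 h at 37 C, and treated with test compounds in DMSO for 18 h. Signal is then measured as luciferase luminescence using One-Glo.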

[18] = qHTS assay to identify small molecule antagonists of the estrogen related receptor signaling pathway with the pleiotropic PPARgamma coactivator (PGC) cell viability counter screen (AID 1224822)
Procedure, shortened: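 Cytotoxicity in the PGC/ERR cell line is assessed with CellTiter-Fluor, read as fluorescence intensity 30 min after reagent addition, following 17.5 h compound treatment at 37 C.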

[19] = qHTS assay to identify small molecule agonists of the estrogen related receptor signaling pathway with the pleiotropic PPARgamma coactivator (PGC) (AID 1224823); note: % is set by controls: 0 for no effect and ±100 for the full control effect
Procedure, shortened: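 Compounds dissolved in DMSO are added by pin tool to PGC/ERR cells that have settled for 6 h, and incubation continues 18 h at 37 C. Reporter output is measured as One-Glo luminescence.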

[20] = qHTS assay to identify small molecule agonists of the retinoic acid receptor (RAR) signaling pathway (AID 1159553); note: % is set by controls: 0 for no effect and ±100 for the full control effect
Procedure, shortened: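 Quantitative high-throughput format: the Tox21 10K library was tested on C3RL4 RARE-luciferase cells for 6 hr at 37 C and 5% CO2, with luminescence measured after a 30 min room-temperature reagent step.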

Chain of Retinoic acid receptor RXR-alpha (Homo sapiens) (P19793 whole entry, looked up): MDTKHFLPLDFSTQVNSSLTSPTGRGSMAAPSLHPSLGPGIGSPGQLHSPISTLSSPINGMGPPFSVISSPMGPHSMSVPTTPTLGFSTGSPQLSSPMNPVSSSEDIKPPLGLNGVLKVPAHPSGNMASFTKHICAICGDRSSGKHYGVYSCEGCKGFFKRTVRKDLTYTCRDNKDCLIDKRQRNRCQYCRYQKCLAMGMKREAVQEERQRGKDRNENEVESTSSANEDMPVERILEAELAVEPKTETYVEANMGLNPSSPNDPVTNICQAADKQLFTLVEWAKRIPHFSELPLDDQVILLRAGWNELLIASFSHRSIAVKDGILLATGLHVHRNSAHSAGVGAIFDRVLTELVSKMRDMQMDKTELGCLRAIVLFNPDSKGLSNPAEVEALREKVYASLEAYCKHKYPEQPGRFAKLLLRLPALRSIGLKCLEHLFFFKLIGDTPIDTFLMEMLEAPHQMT

Nc1ccccn1
inactive: outcome [1] | outcome [2] | outcome [3] | outcome [4] | outcome [5] | Potency [6] | outcome [7] | outcome [8] | Potency [9] | Potency [10] | outcome [11] | Potency [12]

CCCCOC(=O)CCC(C)=O
inactive: outcome [1] | outcome [2] | outcome [3] | outcome [4] | outcome [5] | Potency [6] | outcome [7] | outcome [8] | Potency [9] | Potency [10] | outcome [11] | Potency [12]

CC(CC=O)CC(C)(C)C (stereo not given)
inactive: outcome [1] | outcome [2] | outcome [3] | outcome [4] | outcome [5] | Potency [6] | outcome [7] | outcome [8] | Potency [9] | Potency [10] | outcome [11] | Potency [12] | Potency [13]

CNCC(O)c1ccc(O)c(O)c1 (stereo not given)
inactive: outcome [1] | outcome [2] | outcome [3] | outcome [4] | outcome [5] | Potency [6] | outcome [7] | outcome [8] | Potency [9] | Potency [10] | outcome [11] | outcome [14] | outcome [15] | outcome [16] | outcome [17] | outcome [18] | outcome [19] | Potency [13]

CO[C@@]1(NC(=O)C(C(=O)O)c2ccc(O)cc2)C(=O)N2C(C(=O)O)=C(CSc3nnnn3C)CO[C@@H]21 (stereo not given in full)
inactive: outcome [1] | outcome [2] | outcome [3] | outcome [4] | outcome [5] | Potency [6] | outcome [7] | outcome [8] | Potency [9] | Potency [10] | outcome [11] | Potency [12] | Potency [13]

NCCCC(N)(C(=O)O)C(F)F (stereo not given)
inactive: outcome [1] | outcome [2] | outcome [3] | outcome [4] | outcome [5] | Potency [6] | outcome [7] | outcome [8] | Potency [9] | Potency [10] | outcome [11] | Potency [20] | outcome [14] | outcome [18] | Potency [13]

CCCCN1C=CN(C)C1
inactive: outcome [2] | outcome [3] | outcome [4] | activity, negative = cytotoxicity [5] 1.65% [at 19 µM] | activity change, negative = inhibition [6] 11.4% [at 19 µM] | viability change, negative = cytotoxic [7] 3.01% [at 15.8 µM] | activation [8] -8.87% [at 15.8 µM] | activation [9] 3.97% [at 15.8 µM] | activity change, negative = cytotoxicity [10] -11.3% [at 15.8 µM] | activity change, negative = cytotoxicity [11] 1.26% [at 19 µM] | Potency [20] | viability change, negative = cytotoxic [13] 0.161% [at 19 µM]

O=C1c2ccccc2C(=O)c2cc(O)ccc21
inactive: outcome [1] | outcome [2] | outcome [3] | outcome [4] | outcome [5] | Potency [6] | outcome [7] | outcome [8] | Potency [9] | Potency [10] | outcome [11] | Potency [12]

CNC(=O)Nc1ccc(Cl)c(Cl)c1
inactive: outcome [1] | outcome [2] | outcome [3] | outcome [4] | outcome [5] | Potency [6] | outcome [7] | outcome [8] | Potency [9] | Potency [10] | outcome [11] | Potency [12] | Potency [13]
